From PubChem BioAssay
Several values for one entry are separate records, joined by “and”; a condition that tells them apart may be missing. Identical values can stand only once. Activity calls are given as the source filed them. No rule for the calls is given here.

How the values were obtained:
[1] = liver-stage malaria parasite load reduction – cell-based, known kinase inhibitor set, luminescence, hepatoma host viability (AID 624392); settings: Plasmodium liver stage in hepatoma cells, luciferase luminescence, concentration not given here; liver cell % of control: measured here: host liver cell viability; parasite % of control: stronger effect = lower value;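 also: infected cells incubated roughly two days before readout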
[2] = altered dexamethasone sensitivity, NF-kB reporter, cell-based, luciferase, IL-1B stimulus (AID 624486); settings: IL-1B + dexamethasone, luminescence; percent of negative control (+Dex): actives lie on both sides, concentration not given here; z-score: measured here: IL-1B alone, no Dex;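 as to percent of negative control (+Dex): 100% = mean signal of vehicle control wells on the plate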
[3] = molecular target: Cellular tumor antigen p53 (Homo sapiens) (UniProt P04637); assay: GFP-p53 level modulators in HPV16+ cells – imaging, known kinase inhibitor set, EGFP/DsRed ratio (AID 1053116); settings: GFP-p53 stability, stronger effect = higher value; EGFP object count: measured here: GFP-p53 positive objects count;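 also: cells exposed to compounds for 24 h at 37 °C before reading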
[4] = inducers of IRF3 signaling, differentiated THP-1 – cell-based, PMA-stimulated THP-1, luminescence (AID 1053176); settings: PMA-differentiated THP-1, IRF3 reporter luminescence; stronger effect = higher value

Chain of Cellular tumor antigen p53 (Homo sapiens) (P04637 whole entry, looked up): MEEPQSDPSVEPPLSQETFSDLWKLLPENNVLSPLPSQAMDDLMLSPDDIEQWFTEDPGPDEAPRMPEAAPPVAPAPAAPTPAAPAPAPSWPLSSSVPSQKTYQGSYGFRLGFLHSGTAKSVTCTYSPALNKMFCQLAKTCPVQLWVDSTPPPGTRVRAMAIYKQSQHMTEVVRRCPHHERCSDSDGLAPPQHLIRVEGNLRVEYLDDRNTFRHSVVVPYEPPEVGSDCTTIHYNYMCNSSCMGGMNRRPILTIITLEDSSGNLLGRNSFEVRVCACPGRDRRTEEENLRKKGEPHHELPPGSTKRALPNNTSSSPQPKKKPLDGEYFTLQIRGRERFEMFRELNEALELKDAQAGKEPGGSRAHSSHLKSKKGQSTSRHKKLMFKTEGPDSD

Compound	liver cell % of control [1]	parasite % of control [1]	percent of negative control (+Dex) [2]	z-score [2]	EGFP object count [3]	EGFP/DsRed ratio [3]	fraction signal [4]
CN(C)CC1CCn2c(c(C3=C(c4cn(C)c5ccccc45)C(=O)NC3=O)c3ccccc32)C1 (stereo not drawn)	80.7% and 77.1%	27.7% (inactive) and 36.4% (inactive)	97% (inactive) and 96.5% (inactive)	-0.715 and -0.17	13.5 and 7.5	0.0249 (inactive) and 0.0159 (inactive)	-0.0005 (inactive) and -0.0055 (inactive)
Nc1c(C(=O)c2cccc(CCS(N)(=O)=O)c2)cnn1-c1ccc(F)cc1	92.4%	53.8% (inactive)	105% (inactive)	0.275	2	0.0563 (inactive)	0.0055 (inactive)
O=C1Nc2ccc(F)cc2C1=Cc1ccc[nH]1	55.9%	14% (inactive)	136% (active)	4.44	23	0.607 (inactive)	-0.014 (inactive)
CC(=C1SC(=NCc2cccs2)NC1=O)c1ccc2ncccc2c1	89.5%	33.7% (inactive)	92.5% (inactive)	-0.085	5	0.0357 (inactive)	-0.009 (inactive)
Cn1c(=O)c(Oc2ccc(F)cc2F)cc2cnc(NC3CCOC3)nc21 (stereo not drawn)	96.2%	51.2% (inactive)	104% (inactive)	0.575	4.5	0.257 (inactive)	-0.001 (inactive)
Cn1c(=O)c(Oc2ccc(F)cc2F)cc2cnc(NCCS(C)(=O)=O)nc21	117%	60.7% (inactive)	101% (inactive)	0.95	1	0.00515 (inactive)	0.0015 (inactive)
Nc1c(C(=O)c2cccc(OCCN3CCOCC3)c2)cnn1-c1ccc(F)cc1	121%	47.9% (inactive)	100% (inactive)	0.485	4	0.127 (inactive)	-0.009 (inactive)
O=C1NC(=NCc2ccccc2)SC1=Cc1ccc2ncccc2c1	99.5%	34.9% (inactive)	92.5% (inactive)	-0.26	7	0.173 (inactive)	-0.003 (inactive)
CCOc1ccccc1CCN=C1NC(=O)C(=Cc2ccc3ncccc3c2)S1	106%	66% (inactive)	90% (inactive)	-0.335	11.5	0.141 (inactive)	0.031 (inactive)
CC(Cn1ncnn1)Nc1ncc2cc(Oc3ccc(F)cc3F)c(=O)n(C)c2n1 (stereo not drawn)	111%	71.1% (inactive)	101% (inactive)	0.455	1.5	0.0437 (inactive)	-0.003 (inactive)
Cc1cccc2c(C3=C(c4cn(C)c5ccccc45)C(=O)NC3=O)cn(C)c12	91.7%	45.3% (inactive)	98.5% (inactive)	-1.08	24	0.241 (inactive)	-0.0115 (inactive)
Cn1cc(C2=C(c3cn(C)c4ccccc34)C(=O)NC2=O)c2ccccc21	115%	66.6% (inactive)	110% (inactive)	-0.485	25.5	0.17 (inactive)	-0.001 (inactive)
Cn1cc(C2=C(Sc3ccccc3)C(=O)NC2=O)c2ccccc21	92.3%	50.7% (inactive)	99.5% (inactive)	0.02	2.5	0.0664 (inactive)	0.008 (inactive)
Cn1cc(C2=C(c3cccc(NCC(O)CO)c3)C(=O)NC2=O)c2cc(Cl)ccc21 (stereo not drawn)	134%	44.5% (inactive)	140% (active)	-1.56	15	0.196 (inactive)	-0.0005 (inactive)
Cn1cc(C2=C(c3cccc([N+](=O)[O-])c3)C(=O)NC2=O)c2ccccc21	86.9%	3.57% (inactive)	106% (inactive)	-2.63	14	0.255 (inactive)	0.0015 (inactive)
Nc1c(C(=O)c2cccc(C#CCO)c2)cnn1-c1ccc(F)cc1	100%	58.9% (inactive)	108% (inactive)	1.13	1.5	0.0236 (inactive)	0.008 (inactive)
COCC(N=C1NC(=O)C(=Cc2ccc3ncccc3c2)S1)c1ccccc1 (stereo not drawn)	98.8%	49.5% (inactive)	98% (inactive)	0.145	6.5	0.249 (inactive)	-0.005 (inactive)
Cn1cc(C2=C(c3cn(C)c4c(N)cccc34)C(=O)NC2=O)c2ccccc21	92.4%	40.1% (inactive)	108% (inactive)	-1.47	87.5	1.36 (active)	-0.003 (inactive)
O=C1NC(=O)C(c2c[nH]c3ccccc23)C1c1c[nH]c2ccccc12 (stereo not drawn)	102%	41.2% (inactive)	100% (inactive)	0.125	2.5	0.0298 (inactive)	-0.0005 (inactive)
Cn1cc(C2=C(c3c4n(c5ccccc35)CCNC4)C(=O)NC2=O)c2ccccc21	79.3%	40.6% (inactive)	97.5% (inactive)	-0.32	25	0.0526 (inactive)	-0.007 (inactive)

Compound	liver cell % of control [1]	parasite % of control [1]	percent of negative control (+Dex) [2]	z-score [2]	EGFP object count [3]	EGFP/DsRed ratio [3]	fraction signal [4]
Cn1c(=O)c(Cc2ccccc2F)cc2cnc(NC3CCOCC3)nc21	106%	64.6% (inactive)	107% (inactive)	0.55	2.5	0.0998 (inactive)	0.0035 (inactive)
Nc1c(C(=O)c2ccc(C#CCN3CCOCC3)cc2)cnn1-c1ccc(F)cc1	110%	75.7% (inactive)	106% (inactive)	1.64	4.5	0.119 (inactive)	0.01 (inactive)
Nc1c(C(=O)c2cccc(C#CCN3CCOCC3)c2)cnn1-c1ccc(F)cc1	159%	75.7% (inactive)	120% (inactive)	1.29	2.5	0.12 (inactive)	0.0055 (inactive)
O=c1c(Oc2ccc(F)cc2F)cc2cnc(NC3CCOCC3)nc2n1C1CCS(=O)(=O)CC1	120%	83.4% (inactive)	97% (inactive)	-0.26	3	0.101 (inactive)	-0.0075 (inactive)
COc1cc[nH]c1C=C1C(=O)Nc2ccc(F)c(C#CC3(O)CCOCC3)c21	128%	1.61% (active)	122% (inactive)	-1.81	6	0.109 (inactive)	-0.0095 (inactive)
COc1cccc(C(=O)c2sc(Nc3ccc(N4CCN(C(C)C)CC4)cc3)nc2N)c1	86.7%	389% (inactive)	112% (inactive)	1.07	2.5	0.139 (inactive)	-0.02 (inactive)
CCc1c(C)nc2sc3c(N)ncnc3c2c1C	221%	5.86% (inactive)	53.5% (active)	-4.42	3.5	0.129 (inactive)	-0.001 (inactive)
CNCCCn1cc(C2=C(c3cn(C)c4ccccc34)C(=O)NC2=O)c2ccccc21	82%	60.5% (inactive)	102% (inactive)	0.035	2.5	0.00316 (inactive)	-0.0095 (inactive)
Cn1c(=O)c(Oc2ccc(F)cc2)cc2cnc(NC3CCOCC3)nc21	106%	64.1% (inactive)	104% (inactive)	0.86	3.5	0.251 (inactive)	-0.0055 (inactive)
Cn1cc(C2=C(c3c4n(c5ccccc35)CCCC4)C(=O)NC2=O)c2ccccc21	77.8%	85.7% (inactive)	100% (inactive)	0.55	5.5	0.0663 (inactive)	0.0055 (inactive)
O=C1C(c2c[nH]c3ccccc23)=C(c2c[nH]c3ccccc23)C(=O)N1O	107%	29% (inactive)	94% (inactive)	-1.25	5.5	0.0849 (inactive)	0.0015 (inactive)
Cn1cc(C2=C(c3cn(C)c4ccc(OCc5ccccc5)cc34)C(=O)NC2=O)c2ccccc21	97.7%	46.6% (inactive)	101% (inactive)	-0.035	4.5	0.132 (inactive)	-0.016 (inactive)
CC(CS(C)(=O)=O)Nc1ncc2cc(Oc3ccc(F)cc3F)c(=O)n(C)c2n1 (stereo not drawn)	125% and 102%	49.1% (inactive) and 48.7% (inactive)	99.5% (inactive) and 101% (inactive)	0.115 and 0.87	5.5 and 3.5	0.387 (inactive) and 0.111 (inactive)	-0.005 (inactive) and -0.0115 (inactive)
COc1ccccc1C(=O)c1cnc(NC2CCN(S(C)(=O)=O)CC2)nc1N	100%	96.6% (inactive)	85% (inactive)	-1.16	5	0.0796 (inactive)	0.0015 (inactive)
Fc1ccc(-c2c(-c3ccncc3)n(CCN3CCOCC3)c3cccnc23)cc1	113%	63.8% (inactive)	91.5% (inactive)	0.395	1.5	0.18 (inactive)	-0.0075 (inactive)
CC(=O)NC(Cc1ccc(OP(=O)(O)O)cc1)C(=O)NC1CCC(=O)N2CCCC(C(=O)NCc3ccc(Cl)cc3)N2C1=O (stereo not drawn)	96.1%	45.1% (inactive)	95.5% (inactive)	0.05	3.5	0.276 (inactive)	-0.003 (inactive)
COc1cc[nH]c1C=C1C(=O)Nc2ccc(F)c(C#CC(O)C(N)C(C)O)c21 (stereo not drawn)	76.5%	46.6% (inactive)	135% (inactive)	0.23	250	1.32 (inactive)	0.0035 (inactive)
CC(=O)NC(Cc1ccc(OP(=O)(O)O)cc1)C(=O)NC1CCC(=O)N2CCCC(C(=O)NCc3ccccc3)N2C1=O (stereo not drawn)	105%	55% (inactive)	102% (inactive)	0.685	1.5	0.0487 (inactive)	-0.0115 (inactive)
Nc1c(C(=O)c2cccc(C#CCN3CCCCC3)c2)cnn1-c1ccc(F)cc1	91.6%	50.5% (inactive)	101% (inactive)	0.935	1.5	0.0667 (inactive)	0.0075 (inactive)
